Data as given in PubChem BioAssay AID902 (National Center for Advancing Translational Sciences (NCATS), 2007).
Among all 130,000 compounds or so, about 1,900 (1.5%) were called active. Where a call stands in place of a potency, no number is given. Not shown: some 5% with an inconclusive outcome. Calls come from the whole dose curve; as a rule, active = well fitted cell-killing curve with a large enough effect; inconclusive = small, poorly fitted or top-dose-only effect; inactive = no such curve, though single readings can be large or run the other way. For the sample, actives were picked, then their nearest neighbours and some compounds at random.

Assay: qHTS Screen for Compounds that Selectively Target Cancer Cells with p53 Mutations: Cytotoxicity of p53ts Cells at the Nonpermissive Temperature; note: nearly all actives have a fitted effect of over 55% in size
Settings: H1299-p53A138V viability at 39C, ATP luminescence, 24 h; series mostly up to 46.1 µM
Description: NIH Chemical Genomics Center [NCGC] NIH Molecular Libraries Screening Centers Network [MLSCN] MLSCN Grant: 1 X01 MH079844-01 Assay Submitter (PI): Dr. SUN, YI, University of Michigan NCGC Assay Overview: Synthetic Lethal Screen for Compounds to Kill Cancer Cells with p53 Mutation. Tumor suppressor gene p53 serves as a major cellular barrier against tumorigenesis. […] The goal of this screening is to identify small molecule probes that selectively kill cancer cells with mutations in p53. This screening was carried out using two lines of H1299 lung cancer cells. The H1299-p53 A138V line express a temperature sensitive p53 mutant (p53ts) in which the mutant p53 protein (A138V) is in the mutant confirmation when grown at 39C (the nonpermissive temperature) and in the wild type conformation when grown at 32C (the permissive temperature). A H1299-neo line (p53 null) grown at both 39C and 32C were used as counter-screens to filter out false positive associated with temperature shifting. The small molecular compounds that selectively target mutant p53-containing cancer cells were selected as candidate probes for further study. A cytotoxicity assay based on the measurement of ATP contents in cells was used in this screen. Concentration-responses of all the compounds in the library collection were determined in qHTS using the cell lines and temperature conditions as above.
NCGC Assay Protocol Summary: Both the H1299-p53A138V and H1299-neo cell lines were provided by Dr.Yi Sun, a PI at the University Michigan. The cells were maintained and cultured at 37C. The resuspended frozen cells were used to plate the cells in the 1536-well assay plates at a density of 600 cells per well in 5 ul medium. The assay plates with the cells were incubated at 37C for 16 to 30 hours before the experiments. The library compounds in DMSO solution were added to the cells in assay plates and incubated 24 hours at 39C (for mutant p53 conformation) or 32C (for normal p53 conformation as control). An ATP_lite assay kit (PerkinElmer) was used to determine the cell viability. Tomaxifen (100uM) was used as the positive control for cell killing. Data were normalized to the controls for basal activity (DMSO only) and 100% killing (100uM tamoxifen). AC50 values were determined from concentration-response data modeled with the standard Hill equation. P53 assay protocol: 1. Reagent; 5 uL H1299-p53A138V or H1299-neo cell cells/well 2. Time; overnight; 37C incubation 3. Compounds; 23 nL; 5.9 nM to 46 uM 4. Controls; 23 nL; Tamoxifen 100 uM 5. Time; 24 hr; 39C incubation 6. Reagent; 3 uL; ATP_Lite reagent 7. Time; 20 min; Room Temperature 8. Detection; Luminescence; Viewlux plate reader Keywords: p53, synthetic lethal, cancer, cell viability, cytotoxicity, H1299 cell line, luminescence, MLSMR, MLSCN, NIH Roadmap, qHTS, NCGC
Potency is the fitted concentration of half-maximal effect.

Structure (SMILES)	Potency
O=C(/C=C/c1ccccc1)N1CCN(Cc2cc(=O)n3nc(-c4ccccc4F)sc3n2)CC1	inactive
Cc1nc2ccccc2n1C(=O)N1CCOCC1	inactive
CC1CCCN(S(=O)(=O)c2ccc3[nH]c(=O)cc(C(=O)NCCc4ccc(Cl)cc4)c3c2)C1 (stereo unspecified)	inactive
COc1ccc2cc(-c3nc(Cl)c4c5c(sc4n3)CC(C)CC5)c(=O)oc2c1 (stereo unspecified)	inactive
CNC(=O)CN1C(=O)c2cccnc2Sc2ccccc21	inactive
COc1ccc(NC(=O)c2c(C)oc3c2CCCC3)cc1	inactive
Cc1ccc(F)cc1NC(=O)c1cccc(N(C)C)c1	inactive
CCCS(=O)(=O)c1ncc(Cl)c(C(=O)Nc2scc(-c3ccccc3)c2C(=O)OCC)n1	7.94 µM (active)
CCCC(=O)N1c2ccc(-c3csc(N)n3)cc2CC1C (stereo unspecified)	12.6 µM (active)
C=CCn1c(C)cc(C(=O)CN2C(=O)c3ccccc3C2=O)c1C	12.6 µM (active)
Cc1cccc(-c2nc(SCC(=O)Nc3cc(C)on3)c3c(=O)n(C)c(=O)n(C)c3n2)c1	inactive
CCC(=O)NC(=Nc1nc2ccccc2s1)NC(=O)CC	10 µM (active)
CCOC(=O)c1scc(-c2ccccc2)c1S(=O)(=O)Nc1ccccc1F	inactive
Cc1csc(-c2nc3ccccc3n2C)n1	25.1 µM (active)
CCOC(=O)CNC(=O)c1cc2c(=O)n3cccc(C)c3nc2s1	inactive
CCCCN(CCCNC(=O)c1cc(Nc2ccccc2OC)nc2ccccc12)c1ccccc1	inactive
O=C(Nc1cccnc1)c1ccc2c(c1)OCO2	inactive
Cc1oc2ccc(O)c(CN3CCCCC3)c2c1C(=O)Nc1cccc(C(F)(F)F)c1	12.6 µM (active)
COc1ccccc1C(=O)Nc1c(C(=O)N(C)Cc2ccccc2)sc2nc(C)c(Cl)c(C)c12	inactive
COc1cccc(CNC(=O)CSc2c3c(nc4cc(Cl)ccc24)CCCC3)c1	inactive
COc1ccc(-n2ncc3c(N4CCc5ccccc54)ncnc32)cc1	inactive
COc1ccccc1CNc1ncnc2ccc(-c3ccc4c(c3)OCO4)cc12	inactive
Cc1ccc(CNC(=O)c2ccc(CS(=O)Cc3cccc(Cl)c3)o2)cc1 (stereo unspecified)	inactive
O=C(CSc1nnc(-c2ccccc2F)o1)Nc1cccc(C(F)(F)F)c1	inactive
COC(=O)Cc1cc(=O)n(-c2nc3ccccc3s2)[nH]1	inactive
CCCCOc1ccc(Cn2c(=O)oc3ccc(C)cc32)cc1OC	inactive

Structure (SMILES)	Potency
CCOc1ccc(CCNC(=O)c2ccc3c(c2)sc2nc(-c4ccc(F)cc4)cn23)cc1OCC	inactive
Cc1cc(C)c2c(n1)nn1c(N3CCOCC3)cc(C)nc21	inactive
CCC(=O)Nc1cccc(C(=O)OCc2cc(=O)n3nc(CC)sc3n2)c1	inactive
CCCS(=O)(=O)c1c(Nc2ccccc2C)sc(C(=O)c2ccccc2)c1N	inactive
Cc1cccc(C(=O)NCCc2nc3ccccc3n2Cc2ccccc2Cl)c1	inactive
O=C(c1cccc(C(=O)N2CCc3ccccc32)n1)N1CCc2ccccc21	inactive
CCOc1ccc(NC(=O)CN(Cc2ccccc2)S(=O)(=O)c2ccc(Cl)cc2)cc1	inactive
CCS(=O)(=O)N1CCc2cc(C(=O)NCc3ccc(C)cc3)ccc21	inactive
Cc1cc(C(=O)COC(=O)CCCN2C(=O)c3ccccc3C2=O)c(C)n1C	inactive
O=C(Cc1ccccc1)Nc1sc2c(c1C(=O)Nc1ccc(Br)cc1)CCC2	inactive
CCc1cccc(NC(=O)Cn2nc(CC)n3c(cc4cc(C)ccc43)c2=O)c1	25.1 µM (active)
COc1ccc(CC(=O)NCCc2sc3nc(-c4ccc(OC)cc4)nn3c2C)cc1	inactive
C=CC(=O)c1ccc2ccccc2c1	10 µM (active)
CCC1CCCCN1S(=O)(=O)c1ccc(NC(=O)c2cc(=O)c3ccccc3o2)cc1 (stereo unspecified)	inactive
Cc1cccc(-n2ccnc2SCC(=O)Nc2cc(C(F)(F)F)ccc2Cl)c1	inactive
O=C(Nc1ncccn1)c1cccs1	inactive
CN(C(=O)CN1C(=O)CCSc2ccc(S(=O)(=O)N3CCCC3)cc21)c1ccccc1	inactive
COc1ccc(OC)c(CCNC(=O)CCCn2c(=O)c3cccn3c3cccnc32)c1	inactive
CCc1ccc(NC(=O)CCS(=O)(=O)c2cc3c(cc2Cl)NC(=O)CO3)cc1	inactive
CCN1C(=O)c2ccccc2S(=O)c2ccc(C(=O)NCc3ccc(F)cc3)cc21 (stereo unspecified)	inactive
Cc1ccc(C(=O)Nc2ccc3[nH]c(=O)c(=O)[nH]c3c2)cc1	inactive
Cc1ccc(O)c(NC(=O)CCS(=O)(=O)c2nc(-c3ccc4c(c3)OCO4)cc(C(F)(F)F)n2)c1	3.16 µM (active)
CCCCCn1c(=O)[nH]c2cc(C(=O)Nc3ccc(F)cc3)ccc2c1=O	inactive
Cc1ccccc1N1CC(c2nc3ccccc3[nH]2)CC1=O (stereo unspecified)	inactive
COc1ccccc1C(=O)Nc1c(C(=O)Nc2ccc(C)cc2)oc2ccccc12	inactive
COc1ccccc1Nc1c2c(nc3ccc(NC(=O)/C=C/c4cc(OC)c(OC)c(OC)c4)cc13)CCCC2	15.8 µM (active)

Structure (SMILES)	Potency
CCOC(=O)c1c(C)oc2nc(C)nc(Nc3ccc(CC)cc3)c12	inactive
Cc1ccc2nc(-c3ccc(O)cc3)c(Nc3ccc4c(c3)OCO4)n2c1	inactive
CCOc1ccc(/C(O)=C2/C(=O)C(=O)N(Cc3cccnc3)C2c2ccc(N(C)C)cc2)c(C)c1 (stereo unspecified)	inactive
CCCOc1ccc(C2c3c(-c4ccccc4O)n[nH]c3C(=O)N2Cc2cccnc2)cc1 (stereo unspecified)	12.6 µM (active)
CCCN(CCC)CCNC(=O)Cn1cnc2sc(C)c(S(=O)(=O)N3CCC(C)CC3)c2c1=O	inactive
CCOc1ccccc1CNCc1c(C(=O)O)c(C)n(Cc2ccc(C)cc2)c1C	inactive
O=S(=O)(c1ccc(C2CCCCC2)cc1)N1CCN(c2ccc(Cl)c(Cl)c2)CC1	inactive
O=C(NCCCN1CCN(C2CCCCC2)CC1)Nc1ccccc1C(F)(F)F	inactive
COc1ccc(NS(=O)(=O)c2cc3c4c(c2)CC(=O)N4CCC3)cc1Cl	inactive
COc1ccc(CNC(=O)c2cc3c(-c4ccccc4F)nn(C)c3s2)c(OC)c1	inactive
CSc1nn(Cc2cccc(C)c2)c(N)c1S(=O)(=O)c1ccccc1	inactive
Cn1nc(-c2ccccc2)c(-c2ccccc2)c(C(=O)Nc2ccc(S(N)(=O)=O)cc2)c1=O	inactive
CC(C)c1nc(-c2ccccn2)no1	inactive
NC(=O)c1ccccc1NC(=O)c1ccccc1F	inactive
CC(C)(C)NC(=O)CSc1nc(-c2ccc(F)cc2)cc(C(F)(F)F)n1	inactive
Cc1ccccc1-c1nc(CS(=O)(=O)CC(=O)N2CCc3ccccc3C2)c(C)o1	inactive
c1ccc(Nc2n[nH]nc2-c2ccccc2)cc1	inactive
COc1ccc(C(CCN(Cc2ccc(OC)c(OC)c2)C(=O)CCl)c2ccccc2)cc1 (stereo unspecified)	3.98 µM (active)
COc1ccc(Nc2cc(C(=O)NCCCN(C)c3ccccc3)c3ccccc3n2)c(OC)c1	inactive
N#Cc1ccccc1-c1ccc2ncnc(NCc3cccnc3)c2c1	inactive
COc1ccc(CCN(C)CCN2C(=O)c3ccccc3C2=O)cc1OC	inactive
COC(=O)Cc1nc2ccccc2[nH]1	inactive
Cn1c(=O)c(C(=O)Nc2ncccn2)c(O)c2ccccc21	12.6 µM (active)
Cc1ccc2c(c1)N(C(=O)CCC(=O)NCc1ccccc1F)CC(C)O2 (stereo unspecified)	inactive
CCc1ccc(-n2nnc(-c3nc(-c4ccccc4)no3)c2C)cc1	inactive
Cc1cccc(N2CCN(C(=O)c3oc(=O)c4ccccc4c3-c3ccccc3)CC2)c1C	inactive

Structure (SMILES)	Potency
COc1ccc(-c2nc(-c3ccccc3)no2)c(OC)c1	6.31 µM (active)
COC(=O)c1nc2ccccc2s1	inactive
CCc1ccc2oc(-c3ccc(N)cc3)nc2c1	10 µM (active)
c1ccc(-c2noc(-c3cccs3)n2)nc1	15.8 µM (active)
COc1ccc2oc(-c3ccc(C)c(NC(=O)c4sc5ccccc5c4Cl)c3)nc2c1	inactive
N#C/C(=C(/O)COC(=O)COc1ccc(Cl)cc1)c1nc2ccccc2[nH]1	20 µM (active)
O=C(CCn1ccc2cc(S(=O)(=O)N3CCCC3)ccc21)NCc1cccc(Cl)c1	inactive
Cc1cccc(CSc2nc3ccncc3n2CC(=O)N(C)C2CCCCC2)c1	inactive
COc1ccc(CNC(=O)CSc2n[nH]c(-c3ccc(F)cc3)n2)cc1	inactive
O=C(c1cccc(Cl)c1)N1CCN(CCc2ccncc2)CC1	inactive
NC(=O)CSc1oc(-c2cccs2)nc1S(=O)(=O)c1ccccc1	inactive
Cc1ccc(NC(=O)Cn2c(=O)n(-c3ccccc3)c(=O)c3c4c(sc32)CCCC4)cc1	12.6 µM (active)
CCC(C(=O)Nc1cccc(-c2nc3cccnc3s2)c1C)c1ccccc1 (stereo unspecified)	inactive
Cc1ccc(C)c2sc(NC(=O)c3ccc(S(=O)(=O)N4CCCC4)cc3)nc12	inactive
O=C(CN1CCCCCC1)N1c2ccccc2Sc2ccc(C(F)(F)F)cc21	inactive
CCOC(=O)c1c(S(=O)(=O)N2CCCC(C(=O)NCc3cccc(C)c3)C2)c(C)n(C)c1C (stereo unspecified)	inactive
O=C(CSc1nccn1Cc1ccc(F)cc1)NCc1ccccc1	inactive
COc1ccc(CCNC(=O)c2cc3cccc4c3n2CC(C)S4)c(OC)c1OC (stereo unspecified)	inactive
Cn1c(=O)nc2n(-c3ccc(Br)cc3)c3cccc(Cl)c3cc-2c1=O	inactive
OCCN1CCN(CC/C=C2\c3ccccc3Sc3ccc(C(F)(F)F)cc32)CC1	15.8 µM (active)
CCOC(=O)C1CCN(c2csc3ccc(C)cc3c2=O)CC1	inactive
CCOc1ccc(C(=O)Nc2ccncc2)cc1	inactive
Cc1nc(-c2ccc(NC(=O)c3cccs3)cc2)cs1	2.51 µM (active)
